In PubChem BioAssay AID1706 (The Scripps Research Institute Molecular Screening Center, 2009):
About 400 (0.14%) of roughly 290,000 compounds were called active. The sample holds actives, similar compounds and a random draw of the others, so the mix is not that of the screen. Values without a mark were called inactive. Cut-off read from the data, not from the text of the source: active = inhibition above about 12%; inactive = the rest.

The molecules below were run against Replicase polyprotein 1ab (Severe acute respiratory syndrome coronavirus) (UniProt P0C6X7) (assay: blockers of SARS 3CLpro peptide cleavage – biochemical, quenched FRET, primary screen (AID 1706)). Details: recombinant SARS-CoV 3CLpro, at 6 µM, active compounds read high.
COc1ccc(NC(=O)C2C3C=CC(C3)C2C(=O)NCc2ccccn2)c(OC)c1 (stereo unspecified) gave an inhibition of 0.98%.
For Cc1cccc(N2C(=O)N3[C@H](c4ccc(F)cc4)[C@@H]4C(=O)N(C5CCCCC5)C(=O)[C@@H]4[C@]3(Cc3ccccc3)C2=O)c1, the inhibition was 9.1%.
Work on CS(=O)(=O)N(Cc1ccccc1Cl)c1ccc(C(=O)NCc2cccnc2)cc1 yielded an inhibition of 1.33%.
For c1ccc2c(-c3nn4nnnc4c4ccccc34)cccc2c1, the inhibition was -0.16%.
In the case of O=C(NCCc1ccccc1Cl)C1CCC(=O)N(CCCc2ccccc2)C1 (stereo unspecified), the inhibition is reported as 0%.
Work on Cn1c(=O)c(=O)n(C)c2cc(S(=O)(=O)CCC(=O)N3CCCCC3)ccc21 yielded an inhibition of -7.51%.
With CCCc1nnc(NC(=O)CCC(=O)NC2CC2)s1 the inhibition was -2.59%.
With Cc1c(C(=O)NCCN2CCOCC2)sc2nc(-c3ccc(F)cc3)cn12 the inhibition was 3.35%.
Work on CCC(C)N1C(=S)SC(C)(C)C1N(O)C(=O)NC1CCCCC1 (stereo unspecified) yielded an inhibition of -0.75%.
In the case of CN(C)/N=C/c1cn(-c2ccccc2)nc1-c1cccnc1, the inhibition is reported as 9.07%.
Cc1ccc(CNC(=O)C2(C(F)(F)F)C/C(=C\Cc3ccccc3)CCCO2)o1 (stereo unspecified) was tested, and the inhibition was 2.14%.
With Cc1cccc2c1N(CCOc1ccccc1)C(=O)C2=O the inhibition was 17.8% (active).
O=C(Cc1ccccc1F)NC1CCSc2ccccc21 (stereo unspecified) was tested, and the inhibition was -4.7%.
Molecule CC(Oc1ccccc1)C(=O)Nc1c2c(nn1-c1ccccc1)CS(=O)C2 (stereo unspecified) has an inhibition of -1.62%.
Cc1ccc(S(=O)(=O)N[C@@H](Cc2ccccc2)C(=O)N2CCC(C(=O)N[C@H](C(=O)O)C(C)O)CC2)cc1 (stereo partly specified) was tested, and the inhibition was -4.09%.
CC(=O)c1ccc(S(=O)(=O)N2CCC(Oc3ccc(-n4cnnn4)cc3)CC2)cc1 was tested, and the inhibition was -1.99%.
With O=C(O)c1ccccc1CSc1nc2ccccc2s1 the inhibition was 9.25%.
Molecule Cc1cc(C)cc(NS(=O)(=O)Cc2ccccc2)c1 has an inhibition of -7.45%.
With Cc1ccc2c(c1)sc1ncc(NC(=O)c3ccccc3)c(=O)n12 the inhibition was -0.46%.
Molecule O=C(NCc1ccc(F)cc1)C1CCN(C(=O)Nc2ccc(F)cc2)CC1 has an inhibition of 5.05%.
Work on COc1cc2c(cc1OC)CN(C(=O)c1cc(=O)c3ccccc3o1)CC2 yielded an inhibition of -3.13%.
COC(=O)COc1cccc2c(=O)n(CC(=O)NCCc3ccc(OC)c(OC)c3)ccc12 was tested, and the inhibition was 4.26%.
Molecule Cc1ccc(CS(=O)Cc2ccc(C(=O)N3CCOCC3)o2)cc1 (stereo unspecified) has an inhibition of -1.35%.
For Cc1ccc(CNC(=O)CCNC(=O)Cn2ccc3ccccc3c2=O)cc1, the inhibition was 3.36%.
Work on COc1ccccc1N1CCN(C(=O)c2cc(=O)c3cc(C)ccc3o2)CC1 yielded an inhibition of -1.99%.
In the case of CCSCc1nc(N)nc(NCCc2ccccc2)n1, the inhibition is reported as 1.32%.
Molecule CN1C(CC(=O)Nc2ccc(Br)cc2)c2ccccc2CC1(C)C (stereo unspecified) has an inhibition of 0.03%.
Work on O=C(NCCCN1CCCCC1)C1CCCN(c2ncnc3c2nc2n3CCCCC2)C1 (stereo unspecified) yielded an inhibition of 1.81%.
O=C(Nc1ccc(Cl)c(Cl)c1)c1ccccc1NC(=O)C1CC=CCC1C(=O)O (stereo unspecified) was tested, and the inhibition was 4.04%.
COc1ccc(C(=O)NCCCN2CCOCC2)cc1Br was tested, and the inhibition was 0.44%.
For COc1cccc(N(C(=O)CNC(=O)c2ccco2)C(C(=O)NC2CCCCC2)c2cccnc2)c1 (stereo unspecified), the inhibition was 0.2%.
In the case of CSc1ncccc1C(=O)NCc1ccccc1Cl, the inhibition is reported as 0.88%.
O=C1c2ccccc2C(=O)N1CCOc1ccc(F)cc1 showed an inhibition of -2.34%.
With CN(CC(=O)N1CCN(c2ccccc2)CC1)S(=O)(=O)c1cccs1 the inhibition was 2.74%.
In the case of O=C(O)c1ccc(NC(=O)c2cn(-c3ccccc3)nc2-c2ccc(Cl)cc2)cc1, the inhibition is reported as 12.7% (active).
CCNS(=O)(=O)c1ccc(CCC(=O)N2CCN(c3cc(Cl)ccc3C)CC2)cc1 was tested, and the inhibition was 0.81%.
CC(=O)N1CCN(C(=O)C2(NC(=O)Nc3ccc(C)cc3)CCCCC2)CC1 showed an inhibition of -11.2%.
Molecule CC(=O)c1c(C)n(C(C)C)c2ccc(O)cc12 has an inhibition of -1.9%.
For CCC(C)(C)NC(=O)C(c1ccc(O)cc1)N(C(=O)Cn1nnc2ccccc21)c1ccc(NC(C)=O)cc1 (stereo unspecified), the inhibition was 27.5% (active).
In the case of CC(C)c1ccc(C2C(C(=O)c3ccco3)=C(O)C(=O)N2CC2CCCO2)cc1 (stereo unspecified), the inhibition is reported as -0.41%.
Molecule Cc1coc2c1c(C)cc1oc(=O)c(CC(=O)NCC(=O)N[C@H](C(=O)O)C(C)C)c(C)c12 has an inhibition of 2.83%.
Molecule CN(C)Cc1c(C(=O)N/N=C/c2ccccc2OCc2ccc(F)cc2)nnn1-c1nonc1N has an inhibition of 0.8%.
With O=C1C(=O)N(CC2COc3ccccc3O2)c2ccccc21 (stereo unspecified) the inhibition was 23.4% (active).
For O=C(COC(=O)CCCNC(=O)c1ccc(Cl)cc1)Nc1cc(Cl)ccc1Cl, the inhibition was -4.18%.
For COc1cccc(-c2noc(C3CCCN(C(=O)c4ccc(F)cc4)C3)n2)c1 (stereo unspecified), the inhibition was 2.89%.
With Cc1cc(-c2ccc(S(=O)(=O)N3CCN(c4cccc(C(F)(F)F)c4)CC3)s2)on1 the inhibition was 10.1%.
